# According to ChEMBL document CHEMBL1157539, “Thousands of chemical starting points for antimalarial lead identification” (Nature, 2010):
# Tested on: HepG2
# Test: GSK_TCMDC: Percent inhibition of human HepG2 cell line. Test compounds present at 10uM.
# Assay type: functional
row,SMILES,Inhibition
1,CC(C)N1CCN(C(CN2CCN(CCCOc3cccc4ccccc34)CC2)c2ccc(F)cc2)CC1.Cl (stereo not given),54%
2,CC(C)CCN1CCC(Oc2ccc(NC(=O)c3ccsc3)cc2Cl)CC1.O=C(O)C(F)(F)F,19%
3,CN=c1nc(NN=Cc2ccccc2Cl)[nH]c(=Nc2cccc(C(F)(F)F)c2)[nH]1.Cl,12%
4,COCCNC(=O)c1ccc(OC2CCN(CC(C)=Cc3ccccc3)CC2)c(Cl)c1,18%
5,COc1ccc(CN2CCCC(Nc3ccc(F)c(F)c3)C2)c(O)c1 (stereo not given),14%
6,Cl.Oc1ccc(-c2ccccc2)cc1CNC1CCCCC1,24%
7,COc1ccc(-c2cccc(NC(=O)c3ccc(C#N)cc3)c2)cc1CN(C)CCN(C)C.O=C(O)C(F)(F)F,14%
8,CC(C)c1ccc(NC(=O)c2cccc(CN3CCCN(CC4CCCCC4)CC3)c2)cc1.O=C(O)C(F)(F)F,62%
9,Oc1cccc(Nc2nc(NCc3ccco3)c3ccccc3n2)c1,9%
10,CCCCCCc1cc2cc(-c3csc(C=Cc4ccccc4)n3)c(=O)oc2cc1O,17%
11,Cc1[nH]c2ccc(-c3ccc(N(C)C)cc3)cc2c(=O)c1Cl,0%
12,Clc1ccc(Nc2nc(Nc3ccc(Cl)c(Cl)c3)nc(Sc3nc4ccccc4[nH]3)n2)cc1Cl,10%
13,NC1CCN(c2nc(NCCCc3ccc(O)cc3)nc(NCc3cccc4ccccc34)n2)CC1.O=C(O)C(F)(F)F,12%
14,O=C(NC1CCCCN(Cc2ccccc2O)C1)c1cc(F)cc(F)c1.O=C(O)C(F)(F)F (stereo not given),7%
15,COc1ccc2nccc([C@@H](O)CN3CCC(NCc4nc5cc(F)c(F)cc5[nH]4)CC3)c2c1.O=C(O)C(=O)O,12%
16,CCc1nnc2sc(-c3cccc(NC(=O)c4ccc(C)c([N+](=O)[O-])c4)c3)nn12,10%
17,Nc1ncnc2nc(-c3ccc(F)cc3)cc(-c3ccc(NC(=O)c4ccccc4)cc3)c12,0%
18,CCc1cn2c3c(cc(C(=O)N[C@@H](Cc4cc(F)cc(F)c4)[C@H](O)CNC4CC4)cc13)N(C)S(=O)(=O)CC2.O=CO,3%
19,Cc1c2ccc(N(C)c3ccnc(Nc4ccc5c(c4)nc(NC(C)C)n5C)n3)cc2nn1C.Cl,2%
20,CN(C)C(CNC(=O)c1cc(-c2ccncc2)c(-c2ccc(NC(=O)Nc3cccc(F)c3)cc2)o1)c1ccccc1.O=C(O)C(F)(F)F (stereo not given),11%
21,CCOc1cc(C2C(C(=O)OC(C)C)=C(C)NC3=C2C(=O)CC(c2ccc(Cl)cc2)C3)ccc1OC(C)=O (stereo not given),16%
22,CCCc1cc(OC)c(C[C@H]2c3cc(O)c(Cl)cc3CCN2C)cc1OC.Cl,0%
23,Cc1cccc2nc(-c3ccc(-c4ccc(NC(=O)Nc5ccsc5)cc4)cc3)[nH]c12,49%
24,O=c1cc(NCCC(CNCc2cc3ccccc3o2)NCc2cc(Br)cc(Br)c2)[nH]c2ccccc12 (stereo not given),6%
25,CS(=O)(=O)c1ccc(CNCc2ccc(-c3ccc(-c4nc5cc(F)ccc5[nH]4)s3)cc2)cc1.O=C(O)C(F)(F)F,22%
